# Laboratory results as given in ChEMBL document CHEMBL4513147, “CO-ADD screening of Armstrong State University (GA, USA) compounds”.
# Screen size: about 21,000 compounds; fewer than 10 showed an effect of 50% or more. These entries were drawn from the full list. Potency and affinity values are given separately.
# Tested on: Acinetobacter baumannii
# Conditions: Concentration 32 ug.mL-1; ASSAY_TEST Inhibition of Bacterial Growth; detection method Absorption (OD600); MEDIA CAMHB; plate type 384well; NBS; CORNING #3640; time 18 hr
row,SMILES,Inhibition [%]
1,COc1ccc2c(c1)CCC(=Cc1cccnc1Br)C2=O,-2.26
